Measurements reported in PubChem BioAssay AID2284168 (EPA ToxCast).
Activity calls are given as the source filed them. Rule for the calls: active = hit-call score of the fitted dose curve at least 0.9, where 1 is the maximum; inactive = score below 0.9.

target: human Opioid Receptor delta (DOP) Agonism, OPRD1 (gene 4985) (UniProt P41143); test: ERF_FR_GPCR_hOPRD1: Eurofins (ERF) G Protein-Coupled Receptor (GPCR) Radioligand Binding LeadHunter Assay for human Opioid Receptor delta (DOP) Agonism
Protocol: ERF_FR_GPCR_hOPRD1 is a biochemical, single-readout assay that uses extracted gene-proteins in a cell-free assay. Measurements were taken 1 hour after chemical dosing in a 96-well plate. See delta (DOP) Human Opioid GPCR Binding (Agonist Radioligand) Assay, Cerep.ERF_FR_GPCR_hOPRD1 is an assay component calculated from the ERF_FR_GPCR_hOPRD1 assay. It is designed to measure radioligand binding using a type of binding reporter as detected by scintillation counting with radiometry technology.Data from the assay component ERF_FR_GPCR_hOPRD1 was analyzed at the assay endpoint, ERF_FR_GPCR_hOPRD1, in the positive analysis fitting direction relative to DMSO as the negative control and baseline of activity. Using a type of binding reporter, gain-of-signal activity can be used to understand changes in binding as they relate to gene OPRD1. To generalize the intended target to other relatable targets, this assay endpoint is annotated to the gpcr intended target family, where the subfamily is opioid.
Human cells are incubated for 60 minutes at room temprature with [3H]DADLE ligand (0.5 nM) and DPDPE as control inhibitor. Test Sample Requirements: Minimum for 1) Screen: 60 ul of 10 mM stock -OR- 1 mg (pre-weighed) for 10 uM final testing. 2) Dose Response: 90 ul of 10 mM stock -OR- 1 mg (pre-weighed) for a top concentration at 10 uM.

Sequence of human Opioid Receptor delta (DOP) Agonism, OPRD1 (gene 4985) (P41143 whole entry, looked up): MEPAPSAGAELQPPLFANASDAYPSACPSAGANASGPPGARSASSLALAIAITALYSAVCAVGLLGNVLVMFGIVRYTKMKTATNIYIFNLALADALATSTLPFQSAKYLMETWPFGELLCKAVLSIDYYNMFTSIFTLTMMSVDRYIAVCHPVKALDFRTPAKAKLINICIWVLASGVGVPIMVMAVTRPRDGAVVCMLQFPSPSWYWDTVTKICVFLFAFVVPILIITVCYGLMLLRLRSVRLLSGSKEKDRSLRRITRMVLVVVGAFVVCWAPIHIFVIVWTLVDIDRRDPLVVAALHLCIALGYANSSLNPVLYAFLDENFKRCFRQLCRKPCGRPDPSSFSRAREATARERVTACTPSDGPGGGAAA

Compound	AC50
O=C(/C=C/c1ccc(O)cc1)CC(=O)/C=C/c1ccc(O)cc1	1.5 µM (active)
